Test results reported in the supplement of paper PMC10849652.
Targets with a hit are over-represented here; the source holds about 7,900 in all. About 0.6% of all pairs of compound and target were hits. Values without a mark were called inactive.

Legend:
Experiment in all cases: log2 fold change, soluble protein after heating vs DMSO (PISA); higher = thermal stabilisation; K562 cells, 10 uM, 30 min; active = over 0.2 and 3.5 SD of the protein, either way, in both replicates (recomputed)
[1] = compound: C#Cc1cccc(Nc2ncnc3cc(OCCOC)c(OCCOC)cc23)c1 [erlotinib]
Summary of the method: (§1)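 K562 cells at 2×10^6 cells/mL were treated for 30 min with 10 μM compound, and aliquots were heated for 3 min over 48°C-58°C before pooling. Extraction used PBS with 0.5% NP-40 at 4°C, and soluble protein was the supernatant after 21,000xg for 90 min, measured by TMTpro 16plex LC-MS/MS with channel sums equalised. Thermal stability values, relative to control samples and from duplicates, are log2 fold changes.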

[2] = compound: C/C(=N\NC(=O)C1=CC(=CC=C1)S(=O)(=O)N2CCOCC2)/C3=C(C=CC(=C3)Cl)O
Summary of the method: as §1

[3] = compound: C1=CC(=C(C=C1Cl)C2=NC3=NC=CN=C3C(=N2)NC4=CC=NC=C4)F
Summary of the method: as §1

[4] = compound: C1=CC(=CC=C1C2=NC3=C(N2)C=C(C=C3)C(=O)N)OC4=CC=C(C=C4)Cl
Summary of the method: as §1

[5] = compound: C1=CC2=C(C=CC(=C2)/C=C\3/C(=O)NC(=NCC4=CC=CS4)S3)N=C1
Summary of the method: as §1

[6] = compound: C1=CC2=NC=CN=C2C=C1/C=C/3\C(=O)NC(=O)S3
Summary of the method: as §1

[7] = compound: C1=CC=C(C=C1)C2=NC(=C(N2)C3=CC=NC=C3)C4=CC(=C(C=C4)Cl)O
Summary of the method: as §1

[8] = compound: C1=CC=C2C(=C1)C3=NNC4=CC=CC(=C43)C2=O
Summary of the method: as §1

[9] = compound: C1CCN(C1)C(=O)NC2=CC=CC(=C2)NC3=NC=C(C(=N3)NCCC4=CN=CN4)Br
Summary of the method: as §1

[10] = compound: C1CN(CCC1(CC2=CC=C(C=C2)Cl)N)C3=NC=NC4=C3C=CN4
Summary of the method: as §1

[11] = compound: C1COCCN1CCN2C3=CC=CC=C3N=C2NC(=O)C4=CC(=CC=C4)[N+](=O)[O-] [IRAK-1-4 Inhibitor I]
Summary of the method: as §1

[12] = compound: C=CC(=O)N1CCC[C@@H](n2nc(-c3ccc(Oc4ccccc4)cc3)c3c(N)ncnc32)C1 [ibrutinib]
Summary of the method: as §1

[13] = compound: CC(=O)c1cnc2ccc(-c3cc(Cl)c(O)c(Cl)c3)nc2c1N[C@H]1CC[C@H](CN(C)C)CC1
Summary of the method: as §1

[14] = compound: CC(C)(C)Cn1c(N)nc2ccc(-c3[nH]c(C(C)(C)C)nc3-c3ccc(F)cc3)nc21 [ralimetinib]
Summary of the method: as §1

[15] = compound: CC(C)(O)CC(=O)NCCn1ccc2ncnc(Nc3ccc(Oc4cccc(C(F)(F)F)c4)c(Cl)c3)c21
Summary of the method: as §1

[16] = compound: CC(C)C1=C2N=C(C=C(N2N=C1)NCC3=CC=CC=C3)NCCCCCCN
Summary of the method: as §1

[17] = compound: CC(C)C[C@@H](C=O)NC(=O)[C@H](CC(C)C)NC(=O)[C@H](CC(C)C)NC(=O)OCc1ccccc1
Summary of the method: as §1

[18] = compound: CC(C)N(C[C@H]1O[C@@H](n2cnc3c(N)ncnc32)[C@H](O)[C@@H]1O)[C@H]1C[C@@H](CCc2nc3cc(C(C)(C)C)ccc3[nH]2)C1 [pinometostat]
Summary of the method: as §1

[19] = compound: CC1=C(C(CC(=O)N1)C2=CC=C(C=C2)C(F)(F)F)C(=O)NC3=C(C=C4C(=C3)C=NN4)F
Summary of the method: as §1

[20] = compound: CC1=C(C2=C(C=C1)C(=O)C3=CC=CC=C3N2CCCN)C
Summary of the method: as §1

Sequence of UniProt O43617 (O43617 whole entry, looked up): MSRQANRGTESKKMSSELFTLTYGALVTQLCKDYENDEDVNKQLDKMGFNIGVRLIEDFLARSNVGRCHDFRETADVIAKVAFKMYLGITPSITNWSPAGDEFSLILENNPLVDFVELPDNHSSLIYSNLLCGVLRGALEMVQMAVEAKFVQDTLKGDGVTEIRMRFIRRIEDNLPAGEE
Sequence of UniProt Q96JC1 (Q96JC1 whole entry, looked up): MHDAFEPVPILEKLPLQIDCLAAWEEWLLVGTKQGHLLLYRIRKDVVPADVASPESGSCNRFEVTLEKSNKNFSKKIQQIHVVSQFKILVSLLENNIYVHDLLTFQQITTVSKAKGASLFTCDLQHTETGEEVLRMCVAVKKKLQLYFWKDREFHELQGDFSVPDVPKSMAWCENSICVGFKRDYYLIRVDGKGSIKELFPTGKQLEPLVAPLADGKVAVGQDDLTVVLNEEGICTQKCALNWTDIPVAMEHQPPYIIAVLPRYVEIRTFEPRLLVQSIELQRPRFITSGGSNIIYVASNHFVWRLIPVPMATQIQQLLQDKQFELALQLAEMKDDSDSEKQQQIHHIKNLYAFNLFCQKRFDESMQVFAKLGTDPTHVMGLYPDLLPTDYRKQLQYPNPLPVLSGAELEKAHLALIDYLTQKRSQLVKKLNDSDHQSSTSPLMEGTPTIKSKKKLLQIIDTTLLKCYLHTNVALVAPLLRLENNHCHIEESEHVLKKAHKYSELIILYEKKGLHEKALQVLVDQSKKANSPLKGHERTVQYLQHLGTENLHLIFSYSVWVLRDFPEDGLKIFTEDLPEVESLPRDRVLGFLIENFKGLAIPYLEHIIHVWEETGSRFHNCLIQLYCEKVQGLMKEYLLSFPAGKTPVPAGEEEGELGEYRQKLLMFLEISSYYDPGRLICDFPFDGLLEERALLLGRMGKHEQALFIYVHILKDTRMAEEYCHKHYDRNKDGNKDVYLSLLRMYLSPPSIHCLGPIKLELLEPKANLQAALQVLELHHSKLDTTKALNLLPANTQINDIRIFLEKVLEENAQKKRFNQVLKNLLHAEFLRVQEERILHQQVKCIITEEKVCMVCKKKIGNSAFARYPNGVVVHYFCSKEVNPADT
Sequence of UniProt Q15629 (Q15629 whole entry, looked up): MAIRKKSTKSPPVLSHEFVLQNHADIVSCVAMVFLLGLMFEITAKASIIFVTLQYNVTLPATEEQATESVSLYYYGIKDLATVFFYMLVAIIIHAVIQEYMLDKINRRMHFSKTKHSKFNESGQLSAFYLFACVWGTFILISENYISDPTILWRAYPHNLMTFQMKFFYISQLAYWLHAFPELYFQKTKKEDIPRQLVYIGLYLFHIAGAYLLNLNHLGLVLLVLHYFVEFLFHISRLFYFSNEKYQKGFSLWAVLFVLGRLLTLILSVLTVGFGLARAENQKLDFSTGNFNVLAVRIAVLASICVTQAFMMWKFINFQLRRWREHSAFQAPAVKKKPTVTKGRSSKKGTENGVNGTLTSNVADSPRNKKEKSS
Sequence of UniProt P68366 (P68366 whole entry, looked up): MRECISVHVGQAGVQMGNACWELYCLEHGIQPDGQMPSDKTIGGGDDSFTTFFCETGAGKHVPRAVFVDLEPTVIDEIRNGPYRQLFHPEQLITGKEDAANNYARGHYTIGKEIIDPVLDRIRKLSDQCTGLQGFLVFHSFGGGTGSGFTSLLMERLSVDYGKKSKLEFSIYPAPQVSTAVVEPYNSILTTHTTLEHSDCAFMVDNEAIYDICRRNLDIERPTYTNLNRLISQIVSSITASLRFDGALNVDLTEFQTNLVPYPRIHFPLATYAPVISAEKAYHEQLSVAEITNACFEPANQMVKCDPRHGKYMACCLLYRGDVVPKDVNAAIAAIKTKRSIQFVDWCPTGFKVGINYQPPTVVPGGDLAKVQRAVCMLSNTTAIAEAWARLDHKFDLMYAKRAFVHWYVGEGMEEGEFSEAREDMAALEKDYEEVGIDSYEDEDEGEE
Sequence of UniProt Q9H3M7 (Q9H3M7 whole entry, looked up): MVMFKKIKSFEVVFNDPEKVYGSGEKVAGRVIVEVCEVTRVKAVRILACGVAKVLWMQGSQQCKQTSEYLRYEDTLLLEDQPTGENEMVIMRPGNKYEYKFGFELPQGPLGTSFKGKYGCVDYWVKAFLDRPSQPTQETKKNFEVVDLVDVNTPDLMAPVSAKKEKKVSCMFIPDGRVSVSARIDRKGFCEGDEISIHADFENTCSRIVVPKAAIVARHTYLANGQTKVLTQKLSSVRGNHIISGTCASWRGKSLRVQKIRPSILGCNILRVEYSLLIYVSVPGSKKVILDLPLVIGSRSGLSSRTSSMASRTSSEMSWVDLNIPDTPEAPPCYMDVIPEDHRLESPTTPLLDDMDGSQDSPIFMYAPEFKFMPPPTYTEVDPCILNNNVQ
Sequence of UniProt Q14157 (Q14157 whole entry, looked up): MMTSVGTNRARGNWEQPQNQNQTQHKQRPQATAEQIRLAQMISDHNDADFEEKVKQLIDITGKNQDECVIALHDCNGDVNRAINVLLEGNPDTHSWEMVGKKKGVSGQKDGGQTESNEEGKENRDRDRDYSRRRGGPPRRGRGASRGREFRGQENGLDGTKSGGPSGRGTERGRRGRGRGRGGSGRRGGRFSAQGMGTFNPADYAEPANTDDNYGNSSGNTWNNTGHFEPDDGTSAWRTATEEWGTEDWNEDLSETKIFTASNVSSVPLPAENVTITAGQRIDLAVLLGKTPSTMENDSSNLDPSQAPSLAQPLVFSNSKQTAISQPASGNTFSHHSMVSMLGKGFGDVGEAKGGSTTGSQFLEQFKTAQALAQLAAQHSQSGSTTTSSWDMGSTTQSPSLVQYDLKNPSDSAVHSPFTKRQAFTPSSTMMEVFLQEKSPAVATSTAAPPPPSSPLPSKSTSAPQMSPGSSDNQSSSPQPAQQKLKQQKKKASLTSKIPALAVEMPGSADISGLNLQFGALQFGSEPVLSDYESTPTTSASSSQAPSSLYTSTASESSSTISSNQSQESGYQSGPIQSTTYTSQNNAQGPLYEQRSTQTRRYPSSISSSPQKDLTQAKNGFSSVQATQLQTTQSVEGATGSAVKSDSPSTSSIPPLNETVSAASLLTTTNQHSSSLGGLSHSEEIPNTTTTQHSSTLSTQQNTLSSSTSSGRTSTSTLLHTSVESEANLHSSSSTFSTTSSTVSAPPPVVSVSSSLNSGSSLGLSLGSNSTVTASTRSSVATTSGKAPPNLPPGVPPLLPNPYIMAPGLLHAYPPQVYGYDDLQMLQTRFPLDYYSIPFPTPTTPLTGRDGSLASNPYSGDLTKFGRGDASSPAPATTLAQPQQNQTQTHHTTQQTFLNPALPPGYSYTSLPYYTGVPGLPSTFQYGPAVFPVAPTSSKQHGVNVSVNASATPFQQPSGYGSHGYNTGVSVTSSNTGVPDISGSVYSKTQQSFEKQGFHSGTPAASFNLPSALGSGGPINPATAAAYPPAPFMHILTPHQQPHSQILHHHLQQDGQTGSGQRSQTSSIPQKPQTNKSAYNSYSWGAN
Sequence of UniProt Q9C037 (Q9C037 whole entry, looked up): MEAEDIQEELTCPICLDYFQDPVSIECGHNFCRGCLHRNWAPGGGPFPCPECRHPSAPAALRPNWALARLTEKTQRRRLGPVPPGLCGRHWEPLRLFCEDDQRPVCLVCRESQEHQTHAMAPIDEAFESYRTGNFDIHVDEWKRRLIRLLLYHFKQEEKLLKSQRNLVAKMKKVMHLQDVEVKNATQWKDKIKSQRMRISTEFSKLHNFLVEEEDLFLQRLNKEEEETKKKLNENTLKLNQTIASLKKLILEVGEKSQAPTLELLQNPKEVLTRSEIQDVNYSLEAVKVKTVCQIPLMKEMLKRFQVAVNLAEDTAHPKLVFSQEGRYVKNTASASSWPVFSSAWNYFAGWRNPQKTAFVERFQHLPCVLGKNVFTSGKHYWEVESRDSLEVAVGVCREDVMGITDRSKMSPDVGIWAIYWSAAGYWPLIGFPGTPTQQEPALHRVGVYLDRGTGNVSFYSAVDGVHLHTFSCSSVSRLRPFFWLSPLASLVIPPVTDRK
Sequence of UniProt Q8N4H5 (Q8N4H5 whole entry, looked up): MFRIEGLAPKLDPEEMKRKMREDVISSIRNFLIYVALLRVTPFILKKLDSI

Target | log2 fold change [1] | log2 fold change [2] | log2 fold change [3] | log2 fold change [4] | log2 fold change [5] | log2 fold change [6] | log2 fold change [7] | log2 fold change [8] | log2 fold change [9] | log2 fold change [10] | log2 fold change [11] | log2 fold change [12] | log2 fold change [13] | log2 fold change [14] | log2 fold change [15] | log2 fold change [16] | log2 fold change [17] | log2 fold change [18] | log2 fold change [19] | log2 fold change [20]
TXNIP (UniProt Q9H3M7) | 0.013 | 0.017 | 0.082 | 0.025 | 0.108 | 0.124 | 0.141 | 0.034 | 0.137 | 0.041 | 0.05 | 0.016 | -0.053 | 0.13 | 0.072 | -0.371 | 0.128 | -0.083 | -0.097 | -0.42 (active)
TRIM4 (UniProt Q9C037) | 0.004 | 0.031 | 0.035 | -0.199 | 0.002 | -0.01 | -0.029 | 0.135 | -0.111 | -0.073 | -0.157 | 0.173 | -0.063 | 0.023 | -0.183 | -0.078 | -0.013 | 0.173 | -0.023 | 0.089
VPS39 (UniProt Q96JC1) | -0.006 | 0.08 | -0.005 | 0.022 | 0 | 0.023 | -0.014 | -0.046 | 0.01 | 0.054 | -0.055 | -0.015 | -0.036 | -0.018 | -0.039 | -0.265 | 0.031 | 0.032 | -0.027 | 0.008
UBAP2L isoform 1 (UniProt Q14157) | -0.126 | 0.013 | -0.003 | 0.083 | -0.06 | -0.023 | 0.04 | -0.024 | -0.082 | 0.017 | 0.076 | -0.006 | 0.007 | -0.025 | 0.016 | 0.103 | 0.029 | -0.031 | 0.073 | 0.055
TUBA4A (UniProt P68366) | 0.016 | 0.048 | 0.048 | -0.038 | 0.069 | -0.04 | -0.037 | 0.027 | -0.015 | 0.075 | 0.039 | 0.01 | 0.001 | -0.044 | -0.032 | 0 | 0.016 | -0.039 | -0.014 | 0.011
TRAM1 (UniProt Q15629) | 0.059 | 0.016 | -0.028 | -0.088 | 0.015 | 0.065 | 0.144 | -0.151 | 0.105 | 0 | -0.036 | -0.051 | -0.032 | -0.014 | -0.016 | -0.889 (active) | 0.012 | -0.011 | 0.016 | 0.119
TOMM5 isoform 2 (UniProt Q8N4H5) | -0.115 | 0.063 | 0.378 (active) | 0.134 | 0 | 0.052 | -0.123 | -0.003 | -0.038 | -0.047 | 0.037 | 0.01 | -0.033 | -0.099 | -0.048 | 0.221 | 0.036 | 0.148 | -0.004 | 0.003
TRAPPC3 (UniProt O43617) | -0.032 | 0.102 | 0.025 | -0.001 | 0.021 | 0.069 | -0.047 | -0.018 | 0.008 | -0.077 | 0.03 | -0.032 | -0.056 | -0.083 | -0.033 | -0.105 | 0.001 | -0.029 | 0.031 | 0.008
